Compound activity as filed in PubChem.
Most compounds without a hit are left out; they make up all but 3.7% or so of the library.
Rce1 inh: inhibitors of yeast Ras-converting enzyme. 290,000 compounds, 0.27% hits. Q03530. yeast membranes, quenched prenylated peptide cleavage fluorescence. calls only;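 active means fall in fluorescence gain of 50% or more versus controls, with final raw signal at or below 3038400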;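 further: plate controls were neutral control wells for no effect and wells lacking membranes for full effect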
Target sequence (Q03530 whole entry, looked up): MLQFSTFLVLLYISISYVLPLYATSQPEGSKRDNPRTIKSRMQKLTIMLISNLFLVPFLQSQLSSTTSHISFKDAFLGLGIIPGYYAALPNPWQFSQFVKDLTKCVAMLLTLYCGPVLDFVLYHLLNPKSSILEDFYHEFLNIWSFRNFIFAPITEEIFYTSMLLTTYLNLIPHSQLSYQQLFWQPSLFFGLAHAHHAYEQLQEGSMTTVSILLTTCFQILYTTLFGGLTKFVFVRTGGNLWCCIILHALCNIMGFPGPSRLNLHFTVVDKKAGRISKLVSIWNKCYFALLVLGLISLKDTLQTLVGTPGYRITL
tim23-1 inh: growth inhibitors of tim23-1 mutant yeast. S. cerevisiae tim23-1 growth, BacTiter-Glo luminescence, 24 h. inhibition, % at 20 µM. 330,000 compounds, 1.3% hits. AID 463212;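 active means growth inhibition of the mutant yeast at or above 50%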;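 further: temperature-sensitive mutant grown at 25 °C; plate controls were DMSO-treated mutant yeast for no effect and medium wells lacking yeast for full effect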
TIM10 inh: TIM10 yeast growth inhibition; S. cerevisiae TIM10 strain growth, BacTiter-Glo luminescence, 24 h; inhibition, % at 10 µM; 330,000 compounds, 1.4% hits;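 active means inhibition of 40% or more at the single tested concentration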;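 further: wild-type TIM10 isogenic control strain grown at permissive 25 °C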
PfHsp90 set2: inhibits growth of yeast expressing Plasmodium falciparum Hsp90; S. cerevisiae expressing PfHsp90, BacTiter-Glo ATP, 48 h; yeast lacking PDR1 and PDR3 efflux regulators; inhibition, % at 9.4 µM; 310,000 compounds, 0.32% hits; AID 504621;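 active means every replicate shows inhibition above about 80%, whatever the replicate mean, limit read from the data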;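 further: 0% = DMSO neutral controls and 100% = 20 µM radicicol positive controls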
tim10-1 inh: tim10-1 yeast growth inhibition; S. cerevisiae tim10-1 ts strain growth, BacTiter-Glo, 24 h; inhibition, % at 20 µM; 330,000 compounds, 2.2% hits;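 active means inhibition of at least 40%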;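 further: mutant grown at 25 °C; 0% = DMSO wells with yeast and 100% = wells holding no yeast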
tim10-1 conf: tim10-1 yeast growth inhibition, confirmed | shares compounds with tim10-1 inh | S. cerevisiae tim10-1 ts strain growth, BacTiter-Glo, 24 h | inhibition, % at 20 µM | 7,400 compounds, 56% hits | AID 463213;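 active means inhibition of yeast growth at or above a set limit in either of two repeat tests at 20 µM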;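 further: tim10-1 mutant grown at permissive 25 °C to find synthetic lethal compounds; 0% = DMSO yeast wells and 100% = medium wells without yeast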
tim10 confirm: confirmation of TIM10 yeast growth inhibitors; shares compounds with TIM10 inh; S. cerevisiae tim10 strain growth, BacTiter-Glo luminescence, 24 h; inhibition, % at 10 µM; 4,600 compounds, 63% hits;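 active means inhibition of yeast growth at or above a set limit in either of two replicates at 10 µM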;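 further: this counterscreen used the strain with wild-type TIM10; 0% = yeast with DMSO and 100% = medium wells lacking yeast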
tim23-1 confirm: tim23-1 yeast growth inhibition, confirmed. shares compounds with tim23-1 inh. S. cerevisiae tim23-1 growth, BacTiter-Glo luminescence, 24 h. inhibition, % at 20 µM. 4,400 compounds, 83% hits. AID 463218;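 active means inhibition above about 39% in either of two replicate wells at 20 µM, limit read from the data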;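 further: temperature-sensitive tim23-1 mutant grown at 25 °C; 0% = DMSO wells with yeast and 100% = medium wells without yeast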
Starred values were filed as active, the others as inactive; i = inactive; · = no result given; + = active, no number.

SMILES | Rce1 inh | tim23-1 inh | TIM10 inh | PfHsp90 set2 | tim10-1 inh | tim10-1 conf | tim23-1 confirm | others
COc1cccc(N=Cc2nc(-c3ccccc3)oc2OC(C)=O)c1 | i | 74* | 44* | -5 | 64* | 51* | 70* | tim10 confirm=34*
CCOC(=O)c1c(NC(=O)CN2C(=O)NC(C)(c3ccc(Cl)cc3)C2=O)sc(C(=O)NC)c1C (configuration not stated) | i | 2 | 19 | -24 | 12 | · | ·
COC(=O)c1ccccc1NC1=C/C(=N\S(=O)(=O)c2ccc(C(=O)O)cc2)c2ccccc2C1=O | i | 71* | 53* | -6 | 54* | 77* | 89* | tim10 confirm=65*
C/C(=N\NC(=S)NC1CCCCC1)c1cccs1 | i | 53* | 58* | -62 | 41* | 24 | 49* | tim10 confirm=36*
C=CCOc1ccccc1C(=O)/C=C1/C(=O)Nc2ccccc21 | i | 89* | 80* | -24 | 50* | + | 16 | tim10 confirm=64*
CC1CCCC(NC(=O)CN2CCN(S(=O)(=O)c3cccs3)CC2)C1C (configuration not stated) | · | 3 | -3 | -3 | 10 | · | ·
O=C1OC(c2ccc(F)cc2)=N/C1=C\C=C/c1ccccc1 | i | 76* | 37 | 0 | 50* | 40* | -35
CC1=CC(=O)C=C(C)C1=NOc1ccccc1[N+](=O)[O-] | i | 66* | 72* | 27 | 78* | 76* | 83* | tim10 confirm=18
O=C(Nc1ccc(N2CCN(C(=O)c3cccs3)CC2)cc1)c1ccc([N+](=O)[O-])o1 | i | 71* | 72* | -7 | 72* | 74* | 85* | tim10 confirm=77*
COc1ccccc1NS(=O)(=O)c1ccc(O)c(NC(=S)NCC2CCCO2)c1 (configuration not stated) | i | 15 | 2 | 11 | -6 | · | ·
COc1ccc(CC(=O)O/N=C(\N)c2ccccn2)cc1OC | i | -1 | 4 | -15 | 24 | · | ·
Oc1ccc(/C=N/Nc2ccc(C(F)(F)F)cn2)c(O)c1 | i | 78* | 65* | 4 | 65* | 44* | 78* | tim10 confirm=72*
O=[N+]([O-])c1ccc(/C=C2\CCC(C3=CCCC3)=C2N2CCOCC2)cc1 | i | 53* | 36 | 1 | 52* | 61* | 52*
CCCCNC(=S)Nc1ccc(F)cc1 | i | -21 | 10 | -3 | -7 | · | ·
CCOC(=O)C(C)Sc1nc2c(cnn2-c2ccc(F)cc2)c(=O)[nH]1 (configuration not stated) | i | -1 | 0 | 3 | 6 | · | ·
Cc1ccccc1CC(=O)c1ccc(O)c(C)c1O | · | 61* | 31 | 10 | 49* | 46* | 66*
COc1ccc(-c2cc(-c3c(O)c(OC)c4occc4c3OC)[nH]n2)cc1OC | i | 53* | 36 | 9 | 50* | 31* | 45*
COc1ccc(S(=O)(=O)NCC(=O)N(CC2CCCO2)C(C(=O)NC2CCCC2)C(C)C)cc1 (configuration not stated) | i | 7 | 2 | -10 | -12 | · | ·
O=C(NC(=S)Nc1ccc2c(c1)OCCO2)c1ccccc1F | i | 17 | 31 | -17 | 34 | · | ·
COc1ccccc1CNC(=O)c1ccc2c(=O)n(CCCN3CCCC3=O)c(=S)[nH]c2c1 | i | -13 | -3 | · | 11 | · | ·
Fc1ccc(CNc2nc(-c3cccnc3)nc3ccccc23)cc1 | i | 33 | -5 | -4 | 28 | · | ·
CC(=O)c1cccc(NS(=O)(=O)c2ccc(-c3cc(C)no3)s2)c1 | i | 25 | 7 | -5 | 5 | · | ·
Cc1ccc(NC(=O)C(C)c2ccc([N+](=O)[O-])cc2)cc1Cl (configuration not stated) | i | 51* | 59* | -14 | 58* | 59* | 61* | tim10 confirm=48*
COc1ccc(C(=O)O/N=C(\N)c2ccccc2)cc1 | i | 80* | 57* | -24 | 71* | 68* | 79* | tim10 confirm=56*
O=C(CCN1CCC(c2cccs2)=N1)c1cccs1 | i | 63* | 63* | · | 41* | 30 | 84* | tim10 confirm=69*
SMILES | Rce1 inh | tim23-1 inh | TIM10 inh | PfHsp90 set2 | tim10-1 inh | tim10-1 conf | tim23-1 confirm | others
COc1nnc(-c2ccc(N3CCCCC3)c(NC(=O)C3CCCCC3)c2)c2ccccc12 | i | 24 | 19 | -24 | 19 | · | ·
Cc1ccc(S(=O)(=O)CCc2nnc(N)s2)cc1 | i | -5 | 0 | · | 4 | · | ·
N#C/C(=C\c1cccnc1)C(=O)Nc1cccc(Cl)c1 | i | 85* | 50* | 20 | 48* | 34* | 78* | tim10 confirm=24
O=C(COC(=O)c1cccs1)NCC1CCCCC1 | i | 9 | -6 | 4 | 25 | · | ·
O=[N+]([O-])c1ccc(NC(=S)NCCc2ccc(F)cc2)cc1 | i | 74* | 64* | 14 | 75* | 70* | 70* | tim10 confirm=-29
CCOP(=O)(OCC)c1nc(-c2cccc([N+](=O)[O-])c2)oc1N1CCCCC1 | i | 25 | 22 | 5 | 11 | · | ·
COc1cc(NC(=O)C2CC(=O)N(Cc3ccco3)C2)cc(OC)c1 (configuration not stated) | i | -15 | 2 | 2 | -13 | · | ·
O=C(NCCO)c1ccc2c3n(nc2c1)-c1ccccc1CO3 | i | 5 | 11 | 6 | 13 | · | ·
O=C(NC(=S)NCc1ccccc1)c1ccccc1F | i | 51* | 22 | -12 | 40* | 27* | 25
O=C(N/N=C/c1cccnc1)c1ccc([N+](=O)[O-])cc1 | i | 15 | -1 | 4 | -13 | · | ·
O=Cc1ccc(Sc2nnc(-c3ccccc3)o2)c([N+](=O)[O-])c1 | i | 55* | 42* | 9 | 48* | 35* | 58* | tim10 confirm=18
COC(=O)c1sccc1NC(=S)N1CCN(c2ccccc2F)CC1 | i | 10 | 0 | 6 | 20 | · | ·
O=C1C=CC(=O)N1c1cccc(-c2ccccc2)c1 | i | 51* | 95* | 107* | 95* | 98* | 98* | tim10 confirm=99*
O=S(=O)(Cc1ccccc1)c1cnc2ccccc2n1 | i | 4 | 0 | 32 | 16 | · | ·
CCN(CC)Cc1nc2c(c(=O)[nH]1)C1(CCCCC1)Cc1ccccc1-2 | i | 50* | 50* | -14 | 41* | 41* | 40* | tim10 confirm=47*
COc1ccc(Nc2nc(-c3ccccc3)nc3ccccc23)cc1 | i | 67* | 39 | -9 | 52* | 40* | 63*
O=C(c1cccs1)N1CCN(S(=O)(=O)c2cccc(Cl)c2Cl)CC1 | · | 41 | -1 | · | 24 | · | ·
COc1ccc(/C=N/Nc2nc(Nc3ccccc3)nc(N3CCCC3)n2)cc1 | i | 24 | -2 | -11 | 10 | · | ·
CCOC(=O)c1c(C)oc2ccc(O)c(CN(C)C)c12 | i | 21 | 10 | 17 | 22 | · | ·
COc1ccccc1-c1cc(C(=O)N/N=C/c2ccc(C)s2)c2ccccc2n1 | i | 61* | 27 | 2 | 42* | 29 | 65*
